# A selection: hits, their analogues and other compounds. The true share with any hit is near 6.6%.
# Mdm2 MdmX PPI: disrupts the human Mdm2-MdmX interaction | O15151+Q00987 | SaOS-2 split-luciferase Mdm2/MdmX complementation, luminescence | inhibition, % at 8 µM | hit rate 3% among 330,000 | AID 485346;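 active means inhibition of at least 50% at 8 µM in the primary screen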
# GRIN3A LBD mod: modulators (binders) of human NR3A ligand-binding domain; NR3A LBD differential scanning fluorimetry, Tm shift; 0% = protein alone, 100% = glycine-bound protein; Tm shift relative to glycine control, % at 25 µM; hit rate 2.5% among 340,000;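 active means melting temperature shift of at least 10% of the positive control shift, at one fixed dose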
# CSC inhib: blocks cancer stem cells; cancer stem cell-like cells viability, luminescence; inhibition, % at 7.5 µM; hit rate 1.1% among 300,000; AID 2717; in the data active means inhibition above about 75%; tested in HMLE shEcad cells
# Gli-Sufu antag: antagonists of Gli-Sufu signaling; AID 588413; hit rate 0.74% among 340,000; inhibition, % at 5 µM; Sufu-KO-LIGHT fibroblasts, Gli luciferase reporter luminescence;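 active means inhibition above about 55%, limit read from the data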;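 further: 0% = DMSO-treated cells and 100% = wells with medium but no cells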
# MPTP inh: blocks calcium-induced mitochondrial swelling; isolated mouse mitochondria, Ca2+ swelling absorbance, 30 min; inhibition, % at 10 µM; hit rate 1.4% among 360,000;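 active means inhibition of 50% or more, scaled per plate between neutral and stimulator controls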;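 further: 0% = DMSO wells given calcium and 100% = 1 mM EGTA wells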
# Beta apoptosis: blocks beta cell apoptosis; protection from apoptosis, % (no concentration beside the values); AID 435005; INS-1E cytokine-induced death, ATP luminescence, 48 h; percent of positive-control rescue, neutral wells zero; hit rate 0.8% among 300,000;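 active means Every replicate reaches about 75%, or at least half do and their mean reaches it too, limit read from the data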;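 further: 0% = cytokine-treated negative control wells and 100% = positive control rescue; higher means more ATP so stronger rescue from cytokine killing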
# Starred values were filed as active, the others as inactive; ? = inconclusive; / = no result shown.
SMILES,Mdm2 MdmX PPI,GRIN3A LBD mod,CSC inhib,Gli-Sufu antag,MPTP inh,Beta apoptosis
Cc1nc(Nc2cccc(F)c2)c2oc3ccccc3c2n1,27,28*,14,10,0,18
Cc1[nH]c2ccccc2c1/C=N/Nc1ccc([N+](=O)[O-])cc1,/,25*,50,-1,-5,39
COc1ccc(N2CCN(C(=O)CSc3nnc(NC(=O)C4CCC4)s3)CC2)cc1,1,-1,-6,8,0,-14
O=C(N/N=C/c1ccncc1)NC12CC3CC(CC(C3)C1)C2,-14,-1,/,0,1,/
Cc1ccc(NC(=O)c2nc[nH]c2C(=O)Nc2ccc(C)cc2)cc1,29,-14,-10,6,1,3
Cc1cc(/C=C2\SC(=S)N(Cc3ccco3)C2=O)c(C)n1-c1cccnc1,/,3,/,-26,7,/
CCCCn1c(N)c(N(CC(C)C)C(=O)c2cccc(S(=O)(=O)N(CC)c3ccccc3)c2)c(=O)[nH]c1=O,/,0,/,11,0,/
CCN1CCC(O)(/C=C/c2ccc(C(C)C)cc2)C(C(=O)/C=C/c2ccc(C(C)C)cc2)C1 (stereo unspecified),/,24*,/,1,35,/
O=P1(O)Cc2ccccc2-c2ccccc21,/,1,/,15,-1,/
Cc1ccc(C)c(S(=O)(=O)c2c(N)n(/N=C/c3ccco3)c3nc4ccccc4nc23)c1,9,36*,/,-2,2,/
O=C(Nc1ccc2nn(-c3ccccc3)nc2c1)c1cccs1,-28,25*,3,-59,5,7
CC(=O)Nc1sc2c(c1C#N)CCCC2,-11,0,-10,-4,1,1
CCC(C)NC(=O)C1=CCN(S(=O)(=O)c2ccc(C)cc2)CC1 (stereo unspecified),11,1,-12,3,0,-2
CCN(CC)c1ccc(C=C2C(=O)OC3(CCCC3)OC2=O)cc1,27,23*,-22,1,0,-5
C/C(CCc1ccc2c(c1)OCO2)=N\N=C(/N)SC1CC(=O)N(c2ccc(Cl)cc2)C1=O (stereo unspecified),10,16*,10,-2,2,-5
COc1ccc(-c2oc3c4c(cc(OC)c3c(=O)c2CC=C(C)C)OC(C)(C)C=C4)c(OC)c1,39,/,101*,/,/,9
O=C(N/N=C/c1ccc(Cl)cc1)Nc1ccccc1,-16,13*,-13,-71,15,3
O=C(Nc1cccc(C(F)(F)F)c1)C1(c2ccccc2)CC1,17,12*,-3,-11,2,-1
Cc1cnc(C(=O)NCC(=O)Nc2ccccc2Br)cn1,-7,-2,/,-3,-1,/
O=C(CSc1nc(-c2ccc(F)cc2)nc2c1Cc1ccccc1O2)Nc1ccc(C(=O)O)cc1,/,33*,/,-21,0,/
CCOc1ccc(C=NNc2ccc(S(=O)(=O)Nc3ccccc3C(=O)O)cc2[N+](=O)[O-])cc1,15,5,49,0,38,3
Cc1cccc(-n2ccnc2SCC(=O)c2c(N)n(C3CC3)c(=O)[nH]c2=O)c1C,10,0,/,-3,-1,1
Cc1ccc(SC(=O)c2c(C)noc2-c2cc(C)on2)cc1,12,4,81*,-1,0,-33
CC(/C=C1\SC(=O)N(CC(=O)Nc2ccc(O)cc2)C1=O)=C\c1ccccc1,11,10*,50,-8,4,0
Cc1ccc(-n2cccc2C(=O)NS(=O)(=O)c2ccc(C)cc2)cc1,4,2,-7,-1,1,1
SMILES,Mdm2 MdmX PPI,GRIN3A LBD mod,CSC inhib,Gli-Sufu antag,MPTP inh,Beta apoptosis
CCCCn1c(=O)[nH]c(=O)c2c1nc(-c1ccc(C(F)(F)F)cc1)n2C,16,1,7,16,7,-7
CCN(CC)c1ccc(/C=C2\CCC(/C=N/NC(=O)c3ccc(=O)n(C)c3)=C2N2CCOCC2)cc1,30,-4,9,26,3,10
Oc1ccc(-c2cccc(-c3ccc(O)cc3)n2)cc1,-28,14*,28,-7,6,-15
ON=C1CCCCCCCC1,/,0,/,4,1,/
CCOC(=O)COc1ccccc1/C=C\[N+](=O)[O-],/,1,-4,-11,33,106*
COc1ccc(/C=N/NC(=O)c2ccc(O)cc2)cc1CN1CCCc2ccccc21,45,27*,-1,10,3,5
CC(C)CNC(=O)COC(=O)c1n[nH]c2ccccc12,1,-1,-17,-39,6,-7
Cc1cccc(NC(=O)c2nc[nH]c2C(=O)N[C@@H](C)c2ccccc2)c1,35,-3,78*,2,0,9
CN(c1cccc(NS(=O)(=O)c2ccccc2)c1)S(C)(=O)=O,3,-1,1,-1,0,1
COc1cc2nc(CN(C)Cc3ccc(OC)c(OC)c3OC)[nH]c(=O)c2cc1OC,-3,0,-8,-9,0,-1
CC1CC(C)(C)CC2(C1)NC(=O)N(CC(=O)N(C)Cc1nc3ccccc3c(=O)[nH]1)C2=O (stereo unspecified),-35,0,/,31,-3,-5
Cc1nnc(N=c2ssnc2Cl)o1,48,21*,42,6,1,?
Cc1ccc(NC(=O)/C=C/c2ccc(S(=O)(=O)N3CCOCC3)cc2)cc1S(=O)(=O)N(C)C,/,-9,/,8,2,/
Cc1c(C)c2ccc(OS(C)(=O)=O)c(C)c2oc1=O,-18,-3,-10,-2,0,-2
O=C1CCCN1CCCNc1nc2c(S(=O)(=O)c3ccccc3)nnn2c2ccc(Cl)cc12,46,-3,-6,-6,1,12
CCOC(=O)c1sc2nc(C)nc(N3CCCCC3C)c2c1C (stereo unspecified),-10,2,29,3,2,4
CC(=O)c1nn(-c2cccc(Br)c2)cc1C(=O)c1ccccc1,16,-1,-1,3,3,-1
C/C=C(\C)C(=O)OC1[C@H](OC(C)=O)C2(CO)C(CC1(C)C)C1=CCC3C4(C)CCC(O[C@@H]5O[C@H](C(=O)O)[C@@H](O[C@@H]6O[C@H](CO)[C@@H](O)[C@H](O)[C@H]6O)[C@H](O)[C@H]5O[C@H]5O[C@H](CO)[C@@H](O)[C@H](O)[C@H]5O)[C@](C)(CO)C4CCC3(C)[C@]1(C)C[C@H]2O (stereo partly specified),/,-2,/,4,-2,/
O=C(/C=C/c1cccs1)NC(=S)Nc1ccc(S(=O)(=O)Nc2ccccc2C(F)(F)F)cc1,6,27*,43,1,48,-7
Oc1ccccc1-c1cc(-c2ccc3c(c2)OCCO3)n[nH]1,-127,16*,47,9,3,14
Cc1cc(C(C#N)c2ccccc2F)n2ncnc2n1 (stereo unspecified),21,15*,-1,0,2,-2
O=[N+]([O-])c1ccc(S(=O)(=O)NCC(c2cccnc2)N2CCc3ccccc32)cc1 (stereo unspecified),8,-6,1,2,0,/
CS(=O)(=O)NCc1ccc(C(=O)O)cc1,1,1,/,-6,-2,-4
CCOC(=O)[C@@H]1[C@H]2COc3ccccc3[C@H]2N2C(=O)N(c3cccc(F)c3)C(=O)[C@]12C,-25,0,-16,5,6,-1
